RORg inh = inhibitors of mouse ROR gamma transcriptional activity. P51450. Drosophila S2 Gal4-RORgamma UAS-luciferase reporter, 20 h. Potency, µM (series often up to 53.6 µM), for inactives: at the top dose activity change, negative = inhibition, most hits filed as inhibitors. actives 5.4% (n = 310,000). AID 2551; further: potency means the concentration at half of the fitted maximal effect; nearly all actives have a fitted effect of over 60% in size
Target sequence (P51450 whole entry, looked up, the tested form may be a part): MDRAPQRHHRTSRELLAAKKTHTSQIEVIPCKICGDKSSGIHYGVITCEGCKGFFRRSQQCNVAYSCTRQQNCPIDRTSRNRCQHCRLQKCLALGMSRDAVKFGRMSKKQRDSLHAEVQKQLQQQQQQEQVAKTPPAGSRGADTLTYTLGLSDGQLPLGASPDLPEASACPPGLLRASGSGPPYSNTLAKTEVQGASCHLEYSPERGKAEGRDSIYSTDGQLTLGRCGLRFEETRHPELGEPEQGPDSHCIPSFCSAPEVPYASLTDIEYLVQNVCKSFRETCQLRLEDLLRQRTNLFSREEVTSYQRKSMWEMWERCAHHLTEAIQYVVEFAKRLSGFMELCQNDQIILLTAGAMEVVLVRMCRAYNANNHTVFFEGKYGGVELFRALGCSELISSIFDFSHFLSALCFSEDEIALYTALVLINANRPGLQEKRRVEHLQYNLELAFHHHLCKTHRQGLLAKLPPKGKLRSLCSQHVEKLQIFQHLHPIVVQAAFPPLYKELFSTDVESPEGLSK
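Using a luciferase readout, inhibitors were identified by reduced reporter activity in Drosophila cells coexpressing a copper-inducible Gal4–ROR gamma fusion and UAS-driven Photinus luciferase, incubated 20 hr after 700 uM copper sulfate.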
ELG1 repair inh = inhibitors of ELG1-dependent DNA repair in HEK293T cells; HEK293T ELG1-luciferase reporter, luminescence, 16 h; DNA damage induced by 5-fluorouridine; Potency, µM (series often up to 46.1 µM), inactives show at the highest dose activity change, negative = inhibition, most hits filed as inhibitors; actives 2.3% (n = 330,000); further: potency means the concentration at half of the fitted maximal effect; nearly all actives have a fitted effect of over 55% in size
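Step one: seed 2,000 cells per well. Step two: pin-transfer compound or DMSO alongside 5-fluorouridine. Step three: incubate 16 hr, 37 °C, 5% CO2. Step four: add ONE-Glo, wait 30 min, read luminescence.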
TSHR antagonist = antagonists of human thyroid stimulating hormone receptor; TSHR-expressing cells, TSH-stimulated cAMP HTRF, 2 h; hits give low values; actives 0.2% (n = 330,000); activity change, negative = inhibition, % at 11.5 µM;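 active means activity change below a set negative limit, meaning inhibition stronger than a set level, cut at about -70% in these data; inconclusive means activity change between two set negative limits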
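Read-out is FRET at 665 nm (cryptate excitation 337 nm) from a cryptate-tagged anti-cAMP antibody, competed by cell cAMP against cAMP-d2. Compounds are tested on freshly harvested TSHR cells challenged with 4nM TSH (EC80) for 2 hours at 37 deg C.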
Gal4-VP16 FLuc = counter-screen for ROR gamma inhibitors: Gal4-VP16 reporter; Drosophila S2 Gal4-VP16 UAS-luciferase, luminescence, 20 h; Potency, µM (top dose mostly 53.6 µM), for inactives: top-dose activity, negative = inhibition, usual class: inhibitors; actives 3.5% (n = 310,000); AID 2546;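 further: Gal4-VP16 expression switched on by copper sulfate through the metallothionein promoter; potency means the concentration at half of the fitted maximal effect; nearly all actives have a fitted effect of over 50% in size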
Coupling enz = counter-screen for Giardia aldolase inhibitors: coupling enzyme system; coupling enzyme system counterscreen, AmpLite Red fluorescence; activity change, negative = inhibition, % at 58.2 µM, hits read low; actives 0.67% (n = 290,000); AID 2472; in the data active means activity change below about -30%
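Final compound at 57.5 uM, incubated 10 min at RT with coupling enzyme reagent (glyceraldehyde-3-phosphate), then 20 min with substrate and AmpLite Red detection. Fluorescence read at 525/598 nm; tests interference with the coupling assay, not aldolase inhibition.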
* marks the source's active call; other numbers are inactive results; ? = inconclusive; . = no result given; [ ] = remark or other dose. Most compounds without a hit are left out; they make up all but 8% or so of the library. Unless noted, the call rests on the fitted dose curve; in most records, active means well fitted curve in the direction sought with a large enough effect; inconclusive means small, poorly fitted or top-dose-only effect, or another doubt; inactive means no such curve, though single readings can be large; an effect the other way counts as inactive or inconclusive. On the % scale 0 is the no-effect control and ±100 the full control effect.

SMILES	RORg inh	ELG1 repair inh	TSHR antagonist	Gal4-VP16 FLuc	Coupling enz
COc1cc(CNc2ccc(C(=O)O)cc2)cc(Br)c1OCC(=O)NC(C)(C)C	-1%	-11%	-5	-3%	5
Cc1ccccc1CC1SC(N)=NC1=O (stereo unspecified)	-19%	?	1	7%	0
C[C@@H]1COC(=O)[C@H](NC(=O)OCC2c3ccccc3-c3ccccc32)C/C=C\C[C@@H](CC(=O)N(CCO)Cc2ccccc2)C(=O)N1	.	11%	-2	.	.
CCNC(=S)NNC(=O)c1c(Cl)c(C)nn1C	6.3µM*	11%	6	?	0
CN1C(=O)C2(Oc3ccccc3C3CC(c4ccccc4)=NN32)c2ccccc21 (stereo unspecified)	-43%	?	0	2%	-7
CN(C)S(=O)(=O)N1CCC(Oc2cccc(C(=O)N3CCCCCCC3)c2)CC1	3%	?	25	-2%	-1
COc1ccc(CCN2C(=O)c3[nH]nc(-c4ccccc4O)c3C2c2cccc(O)c2)cc1OC (stereo unspecified)	-6%	18µM*	-15	-14%	0
O=C(Nc1ccc(N2CCN(C(=O)c3ccccc3)CC2)cc1)c1cccnc1	31%	?	-9	-5%	3
N#Cc1cccc(NC(=O)N2CCC3(CC2)CCN(C(=O)c2csnn2)CC3)c1	-7%	.	.	-9%	3
COC(=O)Cc1ccc(NC(=S)N2CCCC(CO)C2)cc1 (stereo unspecified)	11µM*	?	5	7.9µM*	1
CC(=O)c1cccc(N(C(=O)Cn2nnc3ccccc32)C(C(=O)NCC2CCCO2)c2ccc(N3CCOCC3)cc2)c1 (stereo unspecified)	2%	12%	-5	-1%	2
COC(=O)c1ccc2c(=O)n(CCCCCC(=O)N3CCN(c4ccc(F)cc4)CC3)c(=O)[nH]c2c1	29%	2.9µM*	-1	-1%	-1
CCOC(=O)c1ccccc1NC(=O)c1cccc2c1C(=O)N(C1CCN(C(=O)OCC)CC1)C2	-28%	18µM*	-1	-10%	4
C=CCCC(=O)N1CCCC(C(=O)c2cccc(OC)c2)C1 (stereo unspecified)	22%	12%	-2	-3%	3
COc1ccc(C(=O)Nc2ccc(N3CCCCCC3)cc2)cc1S(=O)(=O)N1CCOCC1	.	21µM*	-36	.	.
CCCOc1ccc(N2C(=O)CC(N(CCc3ccc(OC)c(OC)c3)C(=S)Nc3ccccc3)C2=O)cc1 (stereo unspecified)	36%	16µM*	21	-1%	-5
N#C/C(=C/c1ccc(Sc2nc3ccccc3[nH]2)o1)c1cccc(Br)c1	?	?	-25	?	3
CCC(C)(C)C(=O)O[C@@H]1C[C@H](C)C=C2C=C[C@H](C)[C@@H](CC[C@H]3C[C@@H](O)CC(=O)O3)[C@H]21	15%[2.98 µM]	.	.	-5%[17 µM]	-2
CCCOc1ccc(Cn2cnc3ccccc32)cc1	16µM*	-8%	-17	?	-1
C/C(=N\Nc1cc(N2CCCCC2)nc(C)n1)c1ccc(Br)cc1	?	16µM*	-4	6.3µM*	-1
O=C(N/N=C/c1ccccc1O)C1CC(=O)N(c2ccc(Cl)cc2)C1 (stereo unspecified)	0.89µM*	?	34	1.1µM*	1
CC(C)OC(=O)c1cn(Cc2c(F)cccc2F)c2sc(-c3ccc(NC(=O)C(C)C)cc3)c(CN(C)Cc3ccccc3)c2c1=O	-28%	.	.	-20%	-1
C=CCNc1sc(C(=O)c2ccc(C)cc2)c(N)c1C#N	0%	2%	-3	-12%	0
Cc1cc(C(=O)NCC(C)(C)N2CCOCC2)c(C)o1	.	?	2	.	.
Nc1cccc2c1C(=O)N(CCOc1ccccc1F)C2=O	8.9µM*	?	8	?	1
SMILES	RORg inh	ELG1 repair inh	TSHR antagonist	Gal4-VP16 FLuc	Coupling enz
C/C=C(\C)C(=O)N1CCC(C(=O)c2ccccc2)CC1	0%	1%	-10	1%	1
CN(C)CCCN(C(=O)CCc1ccccc1)c1nc2c(F)cccc2s1	-3%	2%	13	-21%	0
CCN(c1ccccc1)S(=O)(=O)c1ccc(NC(=S)NC(=O)c2ccc(Br)o2)cc1	4.5µM*	?	-39	16µM*	.
O=C1C(Nc2ccccc2)=CC(=O)c2ncccc21	3.2µM*	.	.	4.5µM*	-24
Cc1c(Cl)cccc1NC(=S)NN	3.5µM*	3%	-2	10µM*	2
COc1ccc(S(=O)(=O)Nc2ccc(C(N)=O)cc2)cc1C(=O)N1CCCCCC1	-18%	24%	-3	5%	3
COc1ccc(/C=C/C(=O)OCC(=O)NC(C)CCc2ccccc2)cc1 (stereo unspecified)	.	1%	1	.	.
Cc1ccc(C(=O)NCCc2ccccc2)cc1	4.5µM*	?	-2	4µM*	0
COc1ccccc1CNC(=O)C1CCCC1	10%	26%	0	-2%	0
O=C(NC(=S)N1CCCC1)c1ccccc1F	.	3%	4	.	.
CNC(=S)N1N=C(c2ccc(OC)cc2)CC1c1ccccc1Cl (stereo unspecified)	-37%	?	1	1%	2
CN(C)C(=O)/C(C#N)=C\c1cc(Br)c(Sc2ccc(Cl)cc2)o1	?	?	-7	10µM*	-51*
COc1cc2cc(CCOC(=O)c3ccc(C#N)cc3)oc(=O)c2cc1OC	.	-26%	-15	.	.
CCOC(=O)C1=C(COC(=O)[C@@H]2CCCN2S(=O)(=O)c2ccc(C)cc2)NC(=O)NC1C (stereo partly specified)	-23%	?	13	-12%	.
Cc1ccc(NC(=S)NCc2ccc(Cl)cc2)c(C)c1	4.5µM*	0%	18	4.5µM*	-6
Cc1nc(N(C)Cc2ccccc2)c2c(C)c(C)sc2n1	20µM*	0%	-16	?	0
Cc1ccc(/C=N/Nc2nc3ccccc3s2)o1	8.9µM*	?	-15	10µM*	-1
O=[N+]([O-])c1ccc(/C=N/n2c(COc3ccccc3)n[nH]c2=S)cc1	7.1µM*	3%	2	-26%	11
Cc1cc(C)n(-c2nc(NCC3CCCO3)c3c4c(sc3n2)COC(C)(C)C4)n1 (stereo unspecified)	2.8µM*	18µM*	-7	3.2µM*	-5
CCCCN(CC)S(=O)(=O)c1ccc(C(=O)Nc2nnc(COC)o2)cc1	1.3µM*	-19%	4	3.2µM*	14
CC(C)CC(=O)NC(=S)Nc1ccc(N2CCN(C(=O)c3cccs3)CC2)cc1	7.1µM*	?	6	6.3µM*	0
CC(=O)NC(=S)NNC(=O)CCc1ccccc1	34%	-17%	17	-6%	3
COc1ccc(NC(=O)c2cc(-c3ccccc3Cl)on2)cc1	?	?	39	-8%	-4
CCOC(=O)CN1C(=O)/C(=C/c2c(F)cccc2Cl)Oc2ccccc21	?	-3%	1	-16%	-3

Assay outcomes as filed in PubChem BioAssay.
